Reference: the supplement of paper PMC13380429

System: Vero E6 infected with SARS-CoV-2
Assay: morphology score (similarity to uninfected cells); higher = more like uninfected cells
Details: 24 h

Point of comparison: `Cc1ccc(-c2cc(C(F)(F)F)nn2-c2ccc(S(N)(=O)=O)cc2)cc1` [celecoxib] (10 µM), morphology score 0.193. Against it:
- COC(=O)[C@@H]1[C@H]2C[C@H]3c4[nH]c5ccccc5c4CCN3C[C@@H]2CC[C@@H]1O [yohimbine] (10 µM) — lower, 0.0665
- Cc1cccc(C(C)c2c[nH]cn2)c1C (centres undefined) [medetomidine] (10 µM) — lower, -0.0614
- c1ccc(NCc2ccc(CNc3ccccn3)cc2)nc1 (10 µM) — lower, -0.0443
- Cc1[nH]c2ccc(O)cc2c1CCN [2-methyl-5-hydroxytryptamine] (10 µM) — lower, 0.00237
- CCc1ccc(CCOc2ccc(CC3SC(=O)NC3=O)cc2)nc1 (centres undefined) [pioglitazone] (10 µM) — lower, 0.077
- Cc1cccc(C)c1NC(=O)[C@@H](C)N [tocainide] (10 µM) — lower, -0.0832
- CC(C)(C)NCC(O)c1cc(Br)no1 (centres undefined) [broxaterol] (10 µM) — lower, -0.00593
- CCCc1cc(=O)[nH]c(=S)[nH]1 [propylthiouracil] (10 µM) — lower, 0.00376
- CNCCC(Oc1ccccc1OC)c1ccccc1 (centres undefined) [nisoxetine] (10 µM) — lower, 0.135
- C[C@]12CC[C@@H]3c4ccc(O)cc4C[C@@H](CCCCCCCCC[S+]([O-])CCCC(F)(F)C(F)(F)F)[C@H]3[C@@H]1CC[C@@H]2O (some centres undefined) [fulvestrant] (10 µM) — lower, -0.187
- Cc1nc(Nc2ccc(F)cc2)nc(N2CCc3ccccc3C2C)c1C (centres undefined) [revaprazan] (10 µM) — higher, 0.59
- NCCCCCNCC12CC3CC(CC(C3)C1)C2 (10 µM) — higher, 0.229
- CC(C)n1nc(-c2cc3cc(O)ccc3[nH]2)c2c(N)ncnc21 (10 µM) — lower, -0.0614
- C[C@H]1CCc2c(cc(Br)c(F)c2Br)N1C=O (10 µM) — lower, 0.0995
- COc1cc(N2CCC(N)CC2)ccc1Nc1ncc(Cl)c(-c2c[nH]c3ccccc23)n1 (0.833333 µM) — higher, 0.205
- OCc1cncc(F)c1 [5-fluoro-3-pyridyl-methanol] (10 µM) — lower, 0.135
- Cc1c(C)c2c(c(C)c1O)CCC(C)(C)O2 (10 µM) — lower, -0.0795
- O=C(O)COc1cccc(-c2ocnc2-c2nc(-c3ccccc3)c(-c3ccccc3)o2)c1 (10 µM) — higher, 0.194
- CCc1c(C(=O)C(N)=O)c2c(OCC(=O)O)cccc2n1Cc1ccccc1 [varespladib] (10 µM) — lower, 0.0669
- COc1cccc(Nc2c(C(N)=O)cnc3c(C)cc(S(=O)(=O)c4cccc(C(=O)N(C)C)c4)cc23)c1 (10 µM) — higher, 0.345
- COc1ncc2cc(C(=O)Nc3cc(C(=O)NCc4cccc(Cl)c4)ccc3Cl)c(=O)[nH]c2n1 (10 µM) — lower, -0.0693
- CNCCCN1c2ccccc2CCc2ccccc21 [desipramine] (10 µM) — higher, 0.212
- COc1ccc(CCC(=O)c2c(O)cc(O[C@@H]3O[C@H](CO)[C@@H](O)[C@H](O)[C@H]3O[C@@H]3O[C@@H](C)[C@H](O)[C@@H](O)[C@H]3O)cc2O)cc1O [Neohesperidin dihydrochalcone (Nhdc)] (10 µM) — lower, 0.0549
- Cc1ccc(-c2ncn(-c3ccc(Nc4nccc(-c5cccc(N6CCOCC6)c5)n4)cc3)n2)cn1 (10 µM) — lower, -0.292
- COc1cc(OC)nc(O[C@H](C(=O)O)C(OC)(c2ccccc2)c2ccccc2)n1 [darusentan] (10 µM) — lower, -0.0345
- O=C(NCCCN1CCOCC1)c1cnn2c(-c3ccccc3)cc(-c3ccccc3)nc12 [reversan] (10 µM) — higher, 0.226
- CN(C)CCCSc1ccccc1NC(=O)/C=C/c1ccccc1 [cinanserin] (10 µM) — lower, 0.164
- Cc1cc(F)c(Nc2ncnc3cc(OCc4ccccc4)ccc23)cc1O (10 µM) — lower, 0.0561
- C[C@H](c1ccc(F)cc1CCCC(=O)O)N(c1cc(F)ccc1F)S(=O)(=O)c1ccc(Cl)cc1 (10 µM) — lower, 0.0279
- NC(=O)CN1C=CCC(C(N)=O)=C1 [caricotamide] (10 µM) — lower, 0.109
- CC(C)(O)CC[C@@H](O)[C@](C)(O)[C@H]1CC[C@@]2(O)C3=CC(=O)[C@@H]4C[C@@H](O)[C@@H](O)C[C@]4(C)[C@H]3CC[C@]12C [20-hydroxyecdysone] (10 µM) — lower, 0.0401
- CC(C)CCN1c2nc(Nc3cc(F)c(O)c(F)c3)ncc2N(C)C(=O)[C@@H]1C (0.833333 µM) — lower, 0.164
- COc1cccc2c1c(O)c(C(=O)N(C)c1ccc(C(F)(F)F)cc1)c(=O)n2C [tasquinimod] (10 µM) — lower, 0.168
